# Measured values as given in ChEMBL document CHEMBL5308504, “Tm Shift (DSF) assay results for EUbOPEN Chemogenomics Library” (2023).
# Where “and” joins values, the source holds several entries; their conditions need not be identical. Equal values may be shown once.
# What was measured:
# Conditions in all cases: Compound concentration 20.0 uM, Protein concentration 2.0 uM, Result type QC Liability
# [1] = target: Tyrosine-protein kinase ABL1 (Homo sapiens) (UniProt P00519)
# [2] = target: Cyclin-dependent kinase 2 (Homo sapiens) (UniProt P24941)
# [3] = target: Casein kinase I isoform delta (Homo sapiens) (UniProt P48730)
# [4] = target: Glycogen synthase kinase-3 beta (Homo sapiens) (UniProt P49841)
# [5] = target: Mitogen-activated protein kinase 1 (Homo sapiens) (UniProt P28482)
# [6] = target: T1, Aurora kinase A (Homo sapiens) (UniProt O14965)
# T1 sequence (whole entry): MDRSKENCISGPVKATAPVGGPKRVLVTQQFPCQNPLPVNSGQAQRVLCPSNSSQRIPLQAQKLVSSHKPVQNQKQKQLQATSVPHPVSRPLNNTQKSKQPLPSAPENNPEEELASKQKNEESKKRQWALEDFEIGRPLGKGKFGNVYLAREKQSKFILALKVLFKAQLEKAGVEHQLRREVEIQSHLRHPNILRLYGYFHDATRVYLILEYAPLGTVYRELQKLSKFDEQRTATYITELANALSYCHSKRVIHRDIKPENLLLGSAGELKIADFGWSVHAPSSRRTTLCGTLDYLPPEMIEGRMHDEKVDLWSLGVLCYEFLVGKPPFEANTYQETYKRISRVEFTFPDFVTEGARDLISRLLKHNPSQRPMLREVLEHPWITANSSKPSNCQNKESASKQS
# Chain of Glycogen synthase kinase-3 beta (Homo sapiens) (P49841 whole entry, looked up): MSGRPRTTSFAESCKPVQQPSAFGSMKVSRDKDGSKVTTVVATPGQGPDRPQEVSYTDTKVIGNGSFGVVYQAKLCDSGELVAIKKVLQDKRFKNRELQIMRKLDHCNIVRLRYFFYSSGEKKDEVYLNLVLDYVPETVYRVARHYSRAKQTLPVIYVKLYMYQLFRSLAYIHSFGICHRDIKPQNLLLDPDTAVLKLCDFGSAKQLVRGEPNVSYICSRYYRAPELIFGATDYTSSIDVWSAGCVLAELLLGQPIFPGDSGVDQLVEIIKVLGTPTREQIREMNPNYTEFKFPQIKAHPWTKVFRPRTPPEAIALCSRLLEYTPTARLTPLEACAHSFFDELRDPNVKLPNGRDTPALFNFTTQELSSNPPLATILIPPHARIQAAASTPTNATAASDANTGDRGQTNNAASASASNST
# Chain of Mitogen-activated protein kinase 1 (Homo sapiens) (P28482 whole entry): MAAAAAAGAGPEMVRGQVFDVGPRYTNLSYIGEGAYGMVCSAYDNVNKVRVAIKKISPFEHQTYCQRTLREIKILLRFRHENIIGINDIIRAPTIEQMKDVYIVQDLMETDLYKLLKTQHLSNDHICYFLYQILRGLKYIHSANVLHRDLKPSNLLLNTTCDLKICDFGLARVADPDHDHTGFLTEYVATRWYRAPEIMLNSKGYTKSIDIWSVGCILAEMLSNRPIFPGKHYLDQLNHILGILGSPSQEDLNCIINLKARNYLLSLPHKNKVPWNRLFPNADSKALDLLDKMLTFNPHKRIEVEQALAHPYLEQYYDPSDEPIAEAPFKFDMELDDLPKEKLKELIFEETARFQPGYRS
# Chain of Tyrosine-protein kinase ABL1 (Homo sapiens) (P00519 whole entry): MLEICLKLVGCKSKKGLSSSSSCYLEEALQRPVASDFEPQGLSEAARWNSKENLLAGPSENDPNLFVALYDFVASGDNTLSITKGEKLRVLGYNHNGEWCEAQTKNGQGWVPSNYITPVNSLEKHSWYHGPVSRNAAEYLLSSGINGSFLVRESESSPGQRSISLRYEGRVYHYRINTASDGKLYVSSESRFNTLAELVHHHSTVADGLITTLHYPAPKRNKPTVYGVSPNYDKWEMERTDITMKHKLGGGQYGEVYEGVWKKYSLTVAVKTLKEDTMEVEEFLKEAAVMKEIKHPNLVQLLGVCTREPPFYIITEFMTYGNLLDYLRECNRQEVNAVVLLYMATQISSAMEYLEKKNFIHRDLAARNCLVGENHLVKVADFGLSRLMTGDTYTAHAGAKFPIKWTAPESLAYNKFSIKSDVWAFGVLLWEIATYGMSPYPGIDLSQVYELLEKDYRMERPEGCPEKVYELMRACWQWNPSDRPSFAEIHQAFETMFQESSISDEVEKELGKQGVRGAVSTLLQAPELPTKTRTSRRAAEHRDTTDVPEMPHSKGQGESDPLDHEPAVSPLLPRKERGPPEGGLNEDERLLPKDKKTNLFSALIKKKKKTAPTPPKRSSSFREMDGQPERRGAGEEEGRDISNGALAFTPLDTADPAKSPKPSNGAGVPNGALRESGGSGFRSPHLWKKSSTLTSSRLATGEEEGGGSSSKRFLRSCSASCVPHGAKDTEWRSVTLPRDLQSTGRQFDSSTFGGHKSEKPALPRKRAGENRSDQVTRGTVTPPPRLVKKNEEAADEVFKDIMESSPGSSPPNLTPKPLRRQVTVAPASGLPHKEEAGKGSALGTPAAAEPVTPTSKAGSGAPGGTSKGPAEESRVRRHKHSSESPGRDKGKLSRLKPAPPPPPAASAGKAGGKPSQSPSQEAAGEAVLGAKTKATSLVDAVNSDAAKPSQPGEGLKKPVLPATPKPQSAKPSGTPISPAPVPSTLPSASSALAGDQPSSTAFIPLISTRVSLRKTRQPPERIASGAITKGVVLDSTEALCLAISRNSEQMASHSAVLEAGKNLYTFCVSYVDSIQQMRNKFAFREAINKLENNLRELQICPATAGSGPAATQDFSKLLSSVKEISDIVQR
# Chain of Casein kinase I isoform delta (Homo sapiens) (P48730 whole entry, looked up, canonical isoform): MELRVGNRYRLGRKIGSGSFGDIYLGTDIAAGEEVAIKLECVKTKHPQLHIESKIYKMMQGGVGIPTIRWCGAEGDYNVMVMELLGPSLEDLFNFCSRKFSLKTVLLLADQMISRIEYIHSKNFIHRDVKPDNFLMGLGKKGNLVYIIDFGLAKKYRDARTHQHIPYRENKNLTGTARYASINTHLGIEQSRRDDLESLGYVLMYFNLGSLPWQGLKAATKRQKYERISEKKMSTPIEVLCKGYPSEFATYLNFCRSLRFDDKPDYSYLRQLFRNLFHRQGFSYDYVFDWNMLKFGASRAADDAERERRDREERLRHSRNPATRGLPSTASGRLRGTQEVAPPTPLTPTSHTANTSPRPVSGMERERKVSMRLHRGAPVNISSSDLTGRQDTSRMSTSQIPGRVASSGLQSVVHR
smiles,measurement,setting,value
O=C(O)c1cccc(C2=C(c3cc(Cl)ccc3OCc3ccc(F)cc3F)CCC2)n1,ΔTm,[1],-0.85 °C
same,ΔTm,[2],-1.05 °C
same,ΔTm,[3],-0.59 °C
same,ΔTm,[4],0 °C
same,ΔTm,[5],-0.17 °C
same,ΔTm,[6],-0.7 °C
Cc1cc(OCc2nc3ccccc3s2)ccc1NC(=O)Nc1ccc(Cl)c(Cl)c1,ΔTm,[1],0.33 °C
same,ΔTm,[2],1.38 °C
same,ΔTm,[3],-0.26 °C
same,ΔTm,[4],-1.81 °C
same,ΔTm,[5],-0.19 °C
same,ΔTm,[6],0.13 °C
CC(C)(C)c1cc(NC(=O)c2csc(Nc3ccccn3)n2)no1,ΔTm,[1],1.84 °C
same,ΔTm,[2],0.49 °C
same,ΔTm,[3],0.84 °C
same,ΔTm,[4],0.22 °C
same,ΔTm,[5],0.57 °C
same,ΔTm,[6],1.27 °C
COc1cc(-c2cc([C@H](O)C3CC3)n3ncnc(N)c23)ccc1CO,ΔTm,[1],9.08 °C
same,ΔTm,[2],0.4 °C
same,ΔTm,[3],4.52 °C
same,ΔTm,[4],0.91 °C
same,ΔTm,[5],0.82 °C
same,ΔTm,[6],1.06 °C
C[C@@H]1CC(=O)N(C2CC2)N=C1c1ccc(NC(=O)N2Cc3ccncc3C2)cc1,ΔTm,[1],0.36 °C
same,ΔTm,[2],0.35 °C
same,ΔTm,[3],0.2 °C
same,ΔTm,[4],-0.86 °C
same,ΔTm,[5],0.29 °C
same,ΔTm,[6],0.22 °C
COCCNC1CCC(Nc2cc(-c3csc(NCC4(C#N)CCOCC4)n3)c(Cl)cn2)CC1 (stereo not drawn),ΔTm,[1],0.32 °C
same,ΔTm,[2],1.7 °C
same,ΔTm,[3],2.18 °C
same,ΔTm,[4],6.51 °C
same,ΔTm,[5],0.43 °C
same,ΔTm,[6],1.44 °C
COc1cc2c(NC3CCN(C(C)C)CC3)nc(C3CCCCC3)nc2cc1OCCCN1CCCC1,ΔTm,[1],0.15 °C
same,ΔTm,[2],0.9 °C
same,ΔTm,[3],0.11 °C
same,ΔTm,[4],-0.55 °C
same,ΔTm,[5],0.32 °C
same,ΔTm,[6],0.5 °C
CCc1cnn2c(NCc3ccc[n+]([O-])c3)cc(N3CCCCC3CCO)nc12 (stereo not drawn),ΔTm,[1],0.22 °C
same,ΔTm,[3],1.31 °C
same,ΔTm,[4],7.6 °C
same,ΔTm,[5],1.41 °C
same,ΔTm,[6],-0.54 °C
Cc1ccc(-n2nc(C(C)(C)C)cc2NC(=O)Nc2ccc(OCCN3CCOCC3)c3ccccc23)cc1,ΔTm,[2],1.17 °C and 1.39 °C
same,ΔTm,[3],3.31 °C and 1.35 °C
same,ΔTm,[4],3.17 °C and 2.68 °C
same,ΔTm,[5],0.43 °C and 1.14 °C
same,ΔTm,[6],0.18 °C and 0.11 °C
O=C(NC[C@@H]1[C@H]2CN(C(=O)OCc3cc(C(F)(F)F)cc(C(F)(F)F)c3)C[C@@H]12)c1ccc2[nH]nnc2c1,ΔTm,[1],-2.53 °C
same,ΔTm,[2],-9.8 °C
same,ΔTm,[3],0.69 °C
same,ΔTm,[4],-10.5 °C
same,ΔTm,[5],-10.3 °C
same,ΔTm,[6],0.61 °C
CNC(=O)c1ccc(C)c(-n2c(C)cc(OCc3ccc(F)cc3F)c(Br)c2=O)c1,ΔTm,[1],-0.5 °C
same,ΔTm,[2],-0.88 °C
same,ΔTm,[3],-0.45 °C
same,ΔTm,[4],-1.44 °C
same,ΔTm,[5],-0.46 °C
same,ΔTm,[6],-1.48 °C
FC(F)(F)c1ccc(CNc2ccc(Cc3c[nH]c4ncc(Cl)cc34)cn2)cn1,ΔTm,[1],-2.59 °C
same,ΔTm,[2],1.62 °C
same,ΔTm,[3],1.05 °C
same,ΔTm,[4],-0.38 °C
same,ΔTm,[5],0.93 °C
same,ΔTm,[6],10.6 °C
COc1ccc(-c2cc3c(C)nc(N)nc3n([C@H]3CC[C@H](OCCO)CC3)c2=O)cn1,ΔTm,[1],0.46 °C
same,ΔTm,[2],0 °C
same,ΔTm,[3],-0.16 °C
same,ΔTm,[4],-0.85 °C
same,ΔTm,[5],0.38 °C
same,ΔTm,[6],-0.59 °C
NS(=O)(=O)c1ccc(Nc2nc(OCC3CCCCC3)c3nc[nH]c3n2)cc1,ΔTm,[1],5.71 °C
same,ΔTm,[3],0.51 °C
same,ΔTm,[4],5.83 °C
same,ΔTm,[5],2.65 °C
same,ΔTm,[6],7.68 °C
CC(C)(C)c1cnc(CSc2cnc(NC(=O)C3CCNCC3)s2)o1,ΔTm,[1],0.04 °C
same,ΔTm,[3],1.29 °C
same,ΔTm,[4],8.72 °C
same,ΔTm,[5],0.73 °C
same,ΔTm,[6],4.45 °C
CNCc1ccc(-c2cc(-c3nc(-c4ccc(S(=O)(=O)C(C)C)cc4)cnc3N)on2)cc1,ΔTm,[1],4.85 °C
same,ΔTm,[2],-0.24 °C
same,ΔTm,[3],-0.18 °C
same,ΔTm,[4],9.94 °C
same,ΔTm,[5],-0.07 °C
same,ΔTm,[6],2.41 °C
O=C1Nc2ccc(I)cc2/C1=C/c1cc(Br)c(O)c(Br)c1,ΔTm,[1],2.98 °C
same,ΔTm,[2],0.35 °C
same,ΔTm,[3],0.18 °C
same,ΔTm,[4],-1.46 °C
same,ΔTm,[5],0.48 °C
same,ΔTm,[6],-0.27 °C
